Records with an inconclusive call do not appear. Active and inactive are the calls of the source. Unless noted, the call rests on the fitted dose curve.

Experimental findings from PubChem BioAssay (NCATS) are described below.

Experiment [1] deals with Cytochrome P450 3A4 (Homo sapiens) (UniProt P08684). The experiment in a line: qHTS Assay for Activators of Cytochrome P450 3A4 (AID 885; active means well fitted curve in the direction sought with a large enough effect; an effect the other way counts as inactive or inconclusive; further: nearly all actives have a fitted effect of over 65% in size). The method in brief: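 Quantitative HTS format: compounds preincubated with 20nM human CYP3A4 and Luciferin-PPXE substrate at KM, reaction started by NADPH regeneration, stopped after 60 min, luciferase luminescence read 20 min later.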
Sequence of Cytochrome P450 3A4 (Homo sapiens) (P08684 whole entry, looked up): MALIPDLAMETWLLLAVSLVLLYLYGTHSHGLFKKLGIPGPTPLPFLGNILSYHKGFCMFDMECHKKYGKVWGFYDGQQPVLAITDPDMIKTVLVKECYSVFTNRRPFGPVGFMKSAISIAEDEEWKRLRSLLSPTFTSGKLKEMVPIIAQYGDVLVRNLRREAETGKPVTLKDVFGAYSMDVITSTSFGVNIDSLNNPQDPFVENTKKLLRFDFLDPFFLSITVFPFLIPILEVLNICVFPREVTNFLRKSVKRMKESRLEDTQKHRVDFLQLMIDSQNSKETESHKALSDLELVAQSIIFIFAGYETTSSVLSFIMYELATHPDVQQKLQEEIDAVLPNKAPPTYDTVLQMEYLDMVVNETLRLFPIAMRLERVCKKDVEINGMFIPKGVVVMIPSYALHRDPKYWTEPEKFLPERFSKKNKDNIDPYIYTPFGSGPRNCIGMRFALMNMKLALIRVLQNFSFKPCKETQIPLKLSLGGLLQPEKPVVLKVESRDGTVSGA

Experiment [2] has as its target Bile acid receptor (Homo sapiens) (UniProt Q96RI1). The experiment in a line: qHTS assay for small molecule agonists of farnesoid X receptor signaling (AID 588527).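 Further: series mostly up to about 77 µM; 0% = vehicle basal and 100% = reference agonist.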 Particulars: HEK293T FXR-UAS-bla, beta-lactamase ratio, 16 h; activation: stronger effect = higher value. The method, boiled down: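 Quantitative HTS used FXR-UAS-bla HEK293T cells with 16 h compound incubation at 37 C. EC50 values came from concentration-response curves normalized to chenodeoxycholic acid.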
A general note: qHTS replaces the single test concentration by a dilution series.

The target of experiment [3] is Peroxisome proliferator-activated receptor delta (Homo sapiens) (UniProt Q03181). The experiment in a line: qHTS assay for small molecule agonists of peroxisome proliferator-activated receptor delta signaling (AID 588534).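 Further: 0% = DMSO basal wells and 100% = positive control agonist at 10 µM.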 The method in brief:
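Reporter cells were plated and held 5 hrs at 37 C before compounds were added. After 18 hrs at 37 C, CCF4 dye was loaded for 2 hrs at RT and fluorescence measured.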

The target in experiment [4] is Glucocorticoid receptor (Homo sapiens) (UniProt P04150). The experiment in a line: qHTS assay for small molecule agonists of glucocorticoid receptor signaling (AID 588532; active means well fitted curve in the direction sought with a large enough effect in the signal ratio, with a control signal flat; the % refers to the signal ratio;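 further: 100% = dexamethasone at 0.1 µM and 0% = DMSO only wells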). Particulars: HeLa MMTV-bla, beta-lactamase ratio, agonist, 18 h; activation: stronger effect = higher value, percent of dexamethasone control, DMSO zero. The method in brief: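 Quantitative HTS using CellSensor MMTV-bla HeLa cells in charcoal/dextran-treated serum; compounds tested up to 92 uM. After 18 h at 37 C, CCF4 dye reported reporter induction.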
Sequence of Glucocorticoid receptor (Homo sapiens) (P04150 whole entry, looked up): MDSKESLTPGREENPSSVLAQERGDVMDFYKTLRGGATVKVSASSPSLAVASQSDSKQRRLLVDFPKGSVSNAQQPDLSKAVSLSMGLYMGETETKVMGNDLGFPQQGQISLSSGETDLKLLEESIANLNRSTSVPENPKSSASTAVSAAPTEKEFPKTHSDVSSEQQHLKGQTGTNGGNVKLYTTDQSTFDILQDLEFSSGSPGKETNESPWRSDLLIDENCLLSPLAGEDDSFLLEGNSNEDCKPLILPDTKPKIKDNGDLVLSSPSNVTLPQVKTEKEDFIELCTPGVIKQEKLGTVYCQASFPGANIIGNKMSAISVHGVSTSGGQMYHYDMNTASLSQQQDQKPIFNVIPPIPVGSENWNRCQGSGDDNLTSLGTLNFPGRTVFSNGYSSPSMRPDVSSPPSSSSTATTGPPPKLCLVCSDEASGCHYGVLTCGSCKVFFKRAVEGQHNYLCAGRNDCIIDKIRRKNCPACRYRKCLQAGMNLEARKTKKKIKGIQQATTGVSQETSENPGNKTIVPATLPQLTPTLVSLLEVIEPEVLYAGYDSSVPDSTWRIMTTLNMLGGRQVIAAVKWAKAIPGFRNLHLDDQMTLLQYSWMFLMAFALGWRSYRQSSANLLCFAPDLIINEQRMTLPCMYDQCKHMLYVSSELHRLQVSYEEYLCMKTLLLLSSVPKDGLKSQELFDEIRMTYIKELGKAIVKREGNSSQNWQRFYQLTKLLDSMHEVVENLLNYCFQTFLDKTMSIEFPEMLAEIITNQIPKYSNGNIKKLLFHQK

A short description of experiment [5]: qHTS assay for small molecule antagonists of peroxisome proliferator-activated receptor delta signaling (AID 588535; active means well fitted inhibition curve with a large enough effect in the signal ratio, with a control signal flat, not every such curve was filed as active; the % refers to the signal ratio;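 on max response: cells co-treated with a PPAR-delta agonist as stimulator during compound exposure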). The settings on record: HEK293T PPARd-UAS-bla, beta-lactamase FRET ratio, 18 h; 460 nm channel. The method, boiled down:
(§1)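 Cell-based beta-lactamase assay in antagonist mode: 4000 HEK293T PPAR-delta-UAS-bla cells per well, 5 hr preincubation then 18 hr compound incubation at 37 C. IC50 obtained by Hill equation fitting.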

For experiment [6], the target named is Peroxisome proliferator-activated receptor delta (Homo sapiens) (UniProt Q03181). The description is as above. The method, boiled down:
as §1

Experiment [7] deals with Peroxisome proliferator-activated receptor gamma (Homo sapiens) (UniProt P37231). The experiment in a line: qHTS assay for small molecule agonists of peroxisome proliferator-activated receptor gamma signaling (AID 588536; active means well fitted curve in the direction sought with a large enough effect in the signal ratio, with a control signal flat, not every such curve was filed as active; the % refers to the signal ratio;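 further: 0% = DMSO basal wells and 100% = rosiglitazone at 2 µM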). The method, boiled down:
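HEK293 UAS-bla reporter line, 1% charcoal/dextran FBS; titration, 16 h, 37 C; CCF4 loading 2 h RT; fluorescence 460/530 nm. Normalized to rosiglitazone 2 uM = 100%, DMSO = 0%.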

Experiment [8] shares this target. The experiment in a line: qHTS assay for small molecule antagonists of peroxisome proliferator-activated receptor gamma signaling (AID 588537; active means well fitted inhibition curve with a large enough effect in the signal ratio, with a control signal flat, not every such curve was filed as active; the % refers to the signal ratio;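 further: reporter cells co-stimulated with 50 nM rosiglitazone agonist during compound treatment; % of control where 0% means no effect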). The method, boiled down: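 Inhibitors of agonist-stimulated UAS-bla reporter activity were sought in HEK293 cells; rosiglitazone (50 nM) defined full signal and DMSO baseline. Curves fitted to Hill model gave IC50 and efficacy.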

Experiment [9] addresses Vitamin D3 receptor (Homo sapiens) (UniProt P11473). Kind of experiment: qHTS assay for small molecule antagonists of vitamin D receptor signaling (AID 588541).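 Further: receptor activated by calcitriol during compound treatment; series mostly up to about 77 µM; on the % scale 0 is the no-effect control and ±100 the full control effect.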 The method in brief: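 Antagonist-mode beta-lactamase reporter assay: HEK293T VDR-UAS-bla cells were exposed to titrated compound alongside 1-alpha,25-dihydroxyvitamin D3 at 3 nM final for 16 h. Values were normalized to the 50 nM agonist control and DMSO basal, with IC50 and efficacy from Hill equation fits.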

For experiment [10] the target is unchanged. The experiment in a line: qHTS assay for small molecule agonists of vitamin D receptor signaling (AID 588543).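 Further: 0% = DMSO basal and 100% = reference agonist control.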 The method, boiled down:
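qHTS in agonist mode: compound titrations stimulate a VDR-driven β-lactamase reporter in HEK293T cells over 16 h at 37 °C. Response normalized to 50 nM 1α,25-dihydroxyvitamin D3 = 100%, DMSO = 0%; Hill fitting gives EC50 and maximal response.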

Experiment [11] has as its target Retinoic acid receptor RXR-alpha (Homo sapiens) (UniProt P19793). The experiment in a line: qHTS assay for small molecule agonists of retinoid X receptor alpha signaling (AID 588544).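 Further: 0% = DMSO basal wells and 100% = reference agonist.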
Experiment [12] addresses Thyroid hormone receptor beta (Homo sapiens) (UniProt P10828). Kind of experiment: qHTS assay for small molecule agonists of thyroid hormone receptor beta signaling (AID 588545). The method, boiled down:
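In this cell-based screen, titrated compounds act on HEK 293 cells held in medium with 2% charcoal/dextran FBS, NEAA and pyruvate for 18 hrs at 37 C. Responses are expressed relative to T3 (10 nM) as 100% and basal DMSO as 0%.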

Experiment [13] can be described thus: qHTS assay for small molecule antagonists of retinoid X receptor alpha signaling (AID 588546).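 Further: cells stimulated with 9-cis-retinoic acid as agonist; on the % scale 0 is the no-effect control and ±100 the full control effect.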 Particulars: HEK293T RXRa-UAS-bla, beta-lactamase ratio, antagonist mode; measured here: W530 green channel, cytotoxicity proxy. The method in brief: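 Beta-lactamase reporter inhibition, read as CCF4 fluorescence ratio (ex 405, em 460/530 nm) after 2 h at RT. HEK293T UAS-bla cells, 2500/well, were stimulated with 9-cis-RA at 500 or 100 nM final alongside test compound for 18 h at 37 C.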

Experiment [14] addresses Thyroid hormone receptor beta (Homo sapiens) (UniProt P10828). Kind of experiment: qHTS assay for small molecule antagonists of thyroid hormone receptor beta signaling (AID 588547; active means well fitted inhibition curve with a large enough effect in the signal ratio, with a control signal flat, not every such curve was filed as active; the % refers to the signal ratio;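 further: cells stimulated with 0.4 nM T3 agonist during compound exposure; series mostly up to about 77 µM; on the % scale 0 is the no-effect control and ±100 the full control effect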). Particulars: TR-UAS-bla HEK293, beta-lactamase ratio, antagonist mode, 18 h. The method, boiled down: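 Inhibition of T3-driven (0.4nM final) beta-lactamase reporter activity was measured over 0.59 nM to 92 uM compound after 18 h at 37 C. The cells were GripTite HEK293 TR-UAS-bla in charcoal/dextran-stripped serum, with CCF4 ratio read-out and IC50 from Hill fits.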

Experiment [15] is described as follows: qHTS assay for small molecule agonists of the antioxidant response element (ARE) signaling pathway (AID 651741; active means well fitted activation curve with a large enough effect in the signal ratio; the % refers to the signal ratio; further: potency means the concentration at half of the fitted maximal effect; on activation: % of control where 0% means no effect). The method, boiled down:
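Seeding 2,000 ARE-bla HepG2 cells per well preceded a 5 h incubation at 37 C/5% CO2 and a 16 h compound exposure at 37 C. Beta-lactamase reporter activity was then quantified by fluorescence after 2 h with LiveBLAzer B/G FRET substrate.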

Experiment [16] is described as follows: qHTS assay for small molecule activators of the p53 signaling pathway (AID 651743; active means well fitted activation curve with a large enough effect in the signal ratio, not every such curve was filed as active; the % refers to the signal ratio; further: series mostly up to about 92 µM; % of control where 0% means no effect). Particulars: HCT-116 p53RE-bla, beta-lactamase FRET ratio, 16 h; activation: stronger effect = higher value. The method, boiled down: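 Screen for p53 pathway agonists uses stably transfected p53RE-bla HCT-116 cells, 4,000 per well, treated 16 h at 37 C with compounds in DMSO.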
A short description of experiment [17]: qHTS assay for environmental chemicals that activate the Aryl hydrocarbon Receptor (AhR) signaling pathway (AID 651777; active means well fitted curve in the direction sought with a large enough effect; an effect the other way counts as inactive or inconclusive; further: % of control where 0% means no effect; nearly all actives have a fitted effect of over 15% in size). The settings on record: 1A2-DRE human hepatoma cells, luciferase, 24 h; activation: stronger effect = higher value. The method in brief:
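1A2-DRE human hepatoma reporter line; 1,200 cells/well; cmpd or DMSO 24 h, 37 C/5% CO2; One-Glo 30 min RT; luciferase lum.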

In experiment [18] the target is Peroxisome proliferator-activated receptor alpha (Homo sapiens) (UniProt Q07869). Kind of experiment: qHTS assay for small molecule agonists of the peroxisome proliferator-activated receptor alpha (PPARalpha) signaling pathway (AID 651778; active means well fitted curve in the direction sought with a large enough effect; an effect the other way counts as inactive or inconclusive; further: % of control where 0% means no effect). The settings on record: PathHunter PPARalpha complementation, chemiluminescence, 6 h; max response: stronger effect = higher value. The method in brief:
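Chemiluminescence from complemented enzyme reported PPARalpha activation in cells after 6 hr of compound treatment at 37 C. The detection reagent was incubated for 60 min at room temperature, and compounds were scored as agonists.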

Experiment [19] in a line: qHTS assay for small molecule agonists of the antioxidant response element (ARE) signaling pathway measured by Nrf2-dependant transcriptional activity (AID 720636; active means well fitted curve in the direction sought with a large enough effect in the repeat runs; an effect the other way counts as inactive or inconclusive;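 further: HepG2 cells with an ARE-driven luciferase reporter; % of control where 0% means no effect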). The method, boiled down: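 Cells: ARE-luc HepG2 with Nrf2-responsive luciferase. Medium contained 1% dialyzed FBS. Compound exposure lasted 16 hr at 37 C and 5% CO2, followed by ONE-Glo luciferase detection.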

A short description of experiment [20]: qHTS assay for small molecule agonists of the antioxidant response element (ARE) signaling pathway measured by Nrf2-dependant transcriptional activity - cell viability counter screen (AID 720653; active means well fitted curve in the direction sought with a large enough effect in the repeat runs; an effect the other way counts as inactive or inconclusive; further: on the % scale 0 is the no-effect control and ±100 the full control effect). The settings on record: ARE-bla HepG2 viability, CellTiter-Glo ATP luminescence, 16 h; max response: stronger effect = lower value. The method in brief: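 Cytotoxicity counter screen: intracellular ATP quantified by CellTiter-Glo luminescence in the same ARE-bla HepG2 plates, after 16 h compound exposure and a 2 h beta-lactamase substrate step.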

Experiment [21] in a line: qHTS assay for cell viability of HEK293 cells (AID 743288; active means well fitted curve in the direction sought with a large enough effect; an effect the other way counts as inactive or inconclusive; further: on the % scale 0 is the no-effect control and ±100 the full control effect; nearly all actives have a fitted effect of over 50% in size). Particulars: ATP luminescence (CellTiter-Glo), 18 h; max response: stronger effect = lower value. The method in brief: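 The Tox21 protocol used parental HEK293 cells treated for 18 h at 37 C with compounds delivered by pintool; ATP-coupled luminescence after 30 min at room temperature gave viability.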
Experiment [22] can be described thus: qHTS assay for cell viability of the p53RE-bla HCT-116 cell line (AID 743292; active means well fitted curve in the direction sought with a large enough effect; an effect the other way counts as inactive or inconclusive; further: on the % scale 0 is the no-effect control and ±100 the full control effect; nearly all actives have a fitted effect of over 55% in size). The method, boiled down:
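HCT-116 p53RE-bla cells seeded 4,000/well; 5 h at 37 C; compound (DMSO) added; 16 h at 37 C; CellTiter-Glo added, 30 min RT; luminescence read.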

Experiment [23] deals with Nuclear receptor subfamily 1 group I member 2 (Rattus norvegicus) (UniProt Q9R1A7). Kind of experiment: qHTS assay for small molecule activators of the rat pregnane X receptor (rPXR) signaling pathway (AID 651751; call rule not given here; further: 0% is about no effect). The settings on record: rPXR reporter cells, luciferase (One-Glo), 24 h.
Sequence of Nuclear receptor subfamily 1 group I member 2 (Rattus norvegicus) (Q9R1A7 whole entry, looked up): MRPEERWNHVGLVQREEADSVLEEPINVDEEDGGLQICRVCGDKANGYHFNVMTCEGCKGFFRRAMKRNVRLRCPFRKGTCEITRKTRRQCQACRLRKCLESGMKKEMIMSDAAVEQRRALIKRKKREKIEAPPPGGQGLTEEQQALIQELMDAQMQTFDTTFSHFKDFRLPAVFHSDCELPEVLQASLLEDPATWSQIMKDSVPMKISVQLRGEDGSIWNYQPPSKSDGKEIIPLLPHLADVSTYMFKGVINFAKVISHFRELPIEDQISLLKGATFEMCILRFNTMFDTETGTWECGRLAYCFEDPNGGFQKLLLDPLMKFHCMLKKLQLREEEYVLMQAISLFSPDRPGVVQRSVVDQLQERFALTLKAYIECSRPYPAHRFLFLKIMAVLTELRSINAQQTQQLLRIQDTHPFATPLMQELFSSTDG
The nature of experiment [24]: qHTS assay for small molecule activators of the human pregnane X receptor (PXR) signaling pathway (AID 720659; call rule not given here; further: 0% is about no effect).
The nature of experiment [25]: qHTS assay for small molecule activators of the nuclear factor-kappa B (NF-kB) signaling pathway (AID 651749; active means well fitted activation curve with a large enough effect in the signal ratio; the % refers to the signal ratio; further: series mostly up to about 77 µM; % of control where 0% means no effect). The settings on record: NF-kB-bla ME-180 cells, beta-lactamase FRET ratio, 16 h; activation: stronger effect = higher value. The method in brief:
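Stably transfected ME-180 line; NF-kB response element upstream of beta-lactamase. Treatment: compound or DMSO, 16 hr. Detection: fluorescent FRET substrate.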

Sequence of Vitamin D3 receptor (Homo sapiens) (P11473 whole entry, looked up): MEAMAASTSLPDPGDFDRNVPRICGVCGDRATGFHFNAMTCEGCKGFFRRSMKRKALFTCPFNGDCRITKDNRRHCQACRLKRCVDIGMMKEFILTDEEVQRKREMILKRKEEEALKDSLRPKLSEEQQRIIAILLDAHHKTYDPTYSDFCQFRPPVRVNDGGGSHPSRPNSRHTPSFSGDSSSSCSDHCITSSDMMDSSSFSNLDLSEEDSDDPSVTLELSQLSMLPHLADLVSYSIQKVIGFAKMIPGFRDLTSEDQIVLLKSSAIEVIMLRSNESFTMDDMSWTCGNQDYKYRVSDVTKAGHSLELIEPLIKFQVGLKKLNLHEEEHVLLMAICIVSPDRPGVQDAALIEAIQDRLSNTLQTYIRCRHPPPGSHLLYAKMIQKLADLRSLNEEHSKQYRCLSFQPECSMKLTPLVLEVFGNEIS
Sequence of Peroxisome proliferator-activated receptor delta (Homo sapiens) (Q03181 whole entry, looked up): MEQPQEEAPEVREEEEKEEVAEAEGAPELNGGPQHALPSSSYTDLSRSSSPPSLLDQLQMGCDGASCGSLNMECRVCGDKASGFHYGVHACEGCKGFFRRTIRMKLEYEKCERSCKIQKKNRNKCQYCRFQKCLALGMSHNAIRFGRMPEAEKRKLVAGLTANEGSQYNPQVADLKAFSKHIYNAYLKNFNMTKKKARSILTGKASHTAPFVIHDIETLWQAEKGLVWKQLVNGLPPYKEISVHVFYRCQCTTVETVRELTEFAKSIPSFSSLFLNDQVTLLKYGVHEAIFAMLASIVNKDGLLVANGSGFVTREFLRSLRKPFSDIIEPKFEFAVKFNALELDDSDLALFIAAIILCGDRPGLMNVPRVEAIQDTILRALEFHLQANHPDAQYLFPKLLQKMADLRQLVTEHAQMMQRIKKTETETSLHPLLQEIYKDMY
Sequence of Thyroid hormone receptor beta (Homo sapiens) (P10828 whole entry, looked up): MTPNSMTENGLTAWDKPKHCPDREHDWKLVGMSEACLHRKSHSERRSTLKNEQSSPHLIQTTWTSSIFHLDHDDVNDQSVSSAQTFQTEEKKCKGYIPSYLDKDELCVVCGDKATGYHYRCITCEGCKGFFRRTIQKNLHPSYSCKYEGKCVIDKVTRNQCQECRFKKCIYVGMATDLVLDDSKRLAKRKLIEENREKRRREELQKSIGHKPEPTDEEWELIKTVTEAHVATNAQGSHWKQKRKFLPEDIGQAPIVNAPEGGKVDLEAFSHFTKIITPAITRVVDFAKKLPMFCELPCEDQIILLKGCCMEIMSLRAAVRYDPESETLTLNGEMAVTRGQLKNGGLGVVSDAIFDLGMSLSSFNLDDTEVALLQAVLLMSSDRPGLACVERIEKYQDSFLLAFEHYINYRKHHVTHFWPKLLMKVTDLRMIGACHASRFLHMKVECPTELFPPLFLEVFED
Sequence of Peroxisome proliferator-activated receptor alpha (Homo sapiens) (Q07869 whole entry, looked up): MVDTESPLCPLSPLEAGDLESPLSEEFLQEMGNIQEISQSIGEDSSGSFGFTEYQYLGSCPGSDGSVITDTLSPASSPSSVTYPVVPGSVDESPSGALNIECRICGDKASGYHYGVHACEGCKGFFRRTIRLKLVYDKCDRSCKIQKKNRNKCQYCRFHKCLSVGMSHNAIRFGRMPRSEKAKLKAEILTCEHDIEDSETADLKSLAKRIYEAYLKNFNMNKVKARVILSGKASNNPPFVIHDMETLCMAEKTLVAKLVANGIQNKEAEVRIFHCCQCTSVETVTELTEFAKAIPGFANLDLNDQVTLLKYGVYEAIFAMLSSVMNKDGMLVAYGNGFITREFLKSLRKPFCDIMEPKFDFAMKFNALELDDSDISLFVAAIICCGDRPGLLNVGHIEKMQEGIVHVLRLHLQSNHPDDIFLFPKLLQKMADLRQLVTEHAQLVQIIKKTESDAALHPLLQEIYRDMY
Sequence of Peroxisome proliferator-activated receptor gamma (Homo sapiens) (P37231 whole entry, looked up): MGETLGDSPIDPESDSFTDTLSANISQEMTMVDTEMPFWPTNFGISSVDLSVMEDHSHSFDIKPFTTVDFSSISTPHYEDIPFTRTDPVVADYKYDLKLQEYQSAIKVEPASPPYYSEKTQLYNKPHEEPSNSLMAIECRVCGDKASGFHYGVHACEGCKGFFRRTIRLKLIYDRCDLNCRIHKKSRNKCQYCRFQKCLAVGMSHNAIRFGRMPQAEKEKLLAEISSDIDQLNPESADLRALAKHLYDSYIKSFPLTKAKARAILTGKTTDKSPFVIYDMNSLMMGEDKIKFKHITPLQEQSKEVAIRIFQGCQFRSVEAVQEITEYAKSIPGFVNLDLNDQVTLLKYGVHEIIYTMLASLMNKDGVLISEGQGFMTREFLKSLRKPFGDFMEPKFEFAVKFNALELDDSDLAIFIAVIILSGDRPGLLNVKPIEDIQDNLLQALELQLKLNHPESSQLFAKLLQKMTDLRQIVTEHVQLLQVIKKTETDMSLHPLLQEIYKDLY
Sequence of Bile acid receptor (Homo sapiens) (Q96RI1 whole entry, looked up): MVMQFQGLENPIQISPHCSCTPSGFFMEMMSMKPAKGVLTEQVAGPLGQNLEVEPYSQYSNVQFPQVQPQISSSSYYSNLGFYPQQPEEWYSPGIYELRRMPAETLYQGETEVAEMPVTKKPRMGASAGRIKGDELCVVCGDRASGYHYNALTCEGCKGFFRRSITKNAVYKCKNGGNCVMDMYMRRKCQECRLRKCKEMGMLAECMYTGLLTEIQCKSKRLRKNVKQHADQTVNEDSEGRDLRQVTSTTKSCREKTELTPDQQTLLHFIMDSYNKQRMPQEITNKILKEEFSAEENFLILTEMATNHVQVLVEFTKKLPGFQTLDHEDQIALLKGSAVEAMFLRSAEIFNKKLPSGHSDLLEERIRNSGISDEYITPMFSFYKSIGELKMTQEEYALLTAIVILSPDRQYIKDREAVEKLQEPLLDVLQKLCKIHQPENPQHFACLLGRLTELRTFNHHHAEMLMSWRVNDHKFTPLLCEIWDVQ
Sequence of Retinoic acid receptor RXR-alpha (Homo sapiens) (P19793 whole entry, looked up): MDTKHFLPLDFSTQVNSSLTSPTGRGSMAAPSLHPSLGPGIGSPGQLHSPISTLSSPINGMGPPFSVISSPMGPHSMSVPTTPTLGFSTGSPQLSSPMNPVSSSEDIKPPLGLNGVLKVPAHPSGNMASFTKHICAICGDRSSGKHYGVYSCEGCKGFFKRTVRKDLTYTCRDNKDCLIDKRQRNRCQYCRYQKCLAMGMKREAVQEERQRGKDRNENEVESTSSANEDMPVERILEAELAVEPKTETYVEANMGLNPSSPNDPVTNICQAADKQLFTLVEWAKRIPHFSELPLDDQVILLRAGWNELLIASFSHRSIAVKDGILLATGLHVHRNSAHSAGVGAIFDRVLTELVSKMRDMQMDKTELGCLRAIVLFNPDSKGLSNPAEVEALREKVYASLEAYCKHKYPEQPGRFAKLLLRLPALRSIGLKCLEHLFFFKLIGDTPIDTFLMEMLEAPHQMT

As to `CCCCC(CC)COP(=O)(OCC(CC)CCCC)OCC(CC)CCCC` (stereo not drawn), the Potency entry in experiment [1] is “inactive”. Further, the activation in [2] was -0.972% (inactive). Moreover, the result in [3] was inactive.
`COP(=O)(NC(C)=O)SC` (stereo not drawn): the activation is -2.58% (inactive) in experiment [4], -0.529% (inactive) in experiment [16] and -1.62% (inactive) in experiment [17]. Moreover, the max response was -7.01% in experiment [5]; 3.46% in [13]; -0.657% (inactive) in experiment [18]; -8.51% (inactive) in experiment [20]; -8.22% (inactive) in experiment [21]; -1.19% (inactive) in [23]. The Potency result in [6], in experiment [7], in experiment [8], in [9], in experiment [11] and in experiment [12] was “inactive” in each case. The Potency entry in experiment [15], in experiment [19] and in experiment [22] was “inactive” throughout. For the same molecule, the result in experiment [10] and in [24] was inactive. Also, the activity change % (negative = inhibition) in experiment [14] was -13.5% (inactive).
As to `Oc1ccc(C(c2ccc(O)cc2)(C(F)(F)F)C(F)(F)F)cc1`, the activation in experiment [4] is -15.3% (inactive); in experiment [16], 22.5% (inactive); in experiment [25], -2.42% (inactive); in experiment [17], 0.672% (inactive). Moreover, the outcome in [3] and in [10] was inactive. Also, the max response in [5] is -38.3%; in experiment [18], -3.57% (inactive); in experiment [20] it was -1.13% (inactive); in [23] it was 0.831% (inactive). Besides, the Potency entry in [6], in [9], in experiment [12], in experiment [19] and in [22] was “inactive” each time. Besides, the Potency in [15] was 48.6 µM (active).
For the molecule `S=C([S-])NCCNC(=S)[S-].S=C([S-])NCCNC(=S)[S-].[Mn+2].[Zn+2]`, in experiment [4], the activation is 13.6% (inactive). The Potency entry in experiment [9] is “inactive”.
As to `CCCCCCCC[Si](OCC)(OCC)OCC`, in [3], the outcome was inactive.
